Among the data in ChEMBL document CHEMBL1961873, “Compounds: GSK PKIS; Assays: Nanosyn kinase panel” (2012) are inhibition values, retold here.

Assay [1] concerns the target Mast/stem cell growth factor receptor Kit (Homo sapiens) (UniProt P10721). The note with it: at 1 µM.
Assay [2] has as its system Mast/stem cell growth factor receptor Kit (Homo sapiens), P10721 [D816V]. To be noted: at 0.1 µM.
Assay [3] has the same test system. The note with it: at 1 µM.
Assay [4] relates to Mast/stem cell growth factor receptor Kit (Homo sapiens), P10721 [T670I]. To be noted: at 0.1 µM.
Sequence of Mast/stem cell growth factor receptor Kit (Homo sapiens), P10721 [T670I] (P10721 whole entry T670I): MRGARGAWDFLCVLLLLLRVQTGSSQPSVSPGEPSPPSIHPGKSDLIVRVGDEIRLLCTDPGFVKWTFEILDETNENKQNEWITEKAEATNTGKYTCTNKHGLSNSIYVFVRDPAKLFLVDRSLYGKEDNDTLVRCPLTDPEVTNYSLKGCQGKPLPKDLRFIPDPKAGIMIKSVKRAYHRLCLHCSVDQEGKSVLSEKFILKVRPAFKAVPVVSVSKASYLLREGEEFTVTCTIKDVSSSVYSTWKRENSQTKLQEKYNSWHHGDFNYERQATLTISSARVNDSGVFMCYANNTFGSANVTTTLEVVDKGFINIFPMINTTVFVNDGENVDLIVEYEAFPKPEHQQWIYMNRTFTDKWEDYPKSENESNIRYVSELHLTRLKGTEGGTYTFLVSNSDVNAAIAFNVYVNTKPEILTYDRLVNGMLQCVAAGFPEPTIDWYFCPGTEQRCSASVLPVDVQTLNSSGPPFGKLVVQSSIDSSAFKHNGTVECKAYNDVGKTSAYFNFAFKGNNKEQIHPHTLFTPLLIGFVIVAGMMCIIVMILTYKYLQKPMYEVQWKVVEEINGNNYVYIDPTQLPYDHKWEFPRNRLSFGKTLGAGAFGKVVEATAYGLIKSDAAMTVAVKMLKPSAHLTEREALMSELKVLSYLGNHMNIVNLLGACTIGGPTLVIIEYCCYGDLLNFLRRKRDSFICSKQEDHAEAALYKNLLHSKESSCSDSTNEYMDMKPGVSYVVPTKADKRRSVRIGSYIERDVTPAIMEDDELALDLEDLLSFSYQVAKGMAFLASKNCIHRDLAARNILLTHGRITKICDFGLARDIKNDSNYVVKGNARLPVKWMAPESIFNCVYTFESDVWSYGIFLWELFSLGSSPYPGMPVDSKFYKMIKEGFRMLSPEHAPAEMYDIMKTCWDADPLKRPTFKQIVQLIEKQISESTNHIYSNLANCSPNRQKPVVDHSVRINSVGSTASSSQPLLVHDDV
For assay [5] the test system is unchanged. To be noted: at 1 µM.
The subject of assay [6] is Mast/stem cell growth factor receptor Kit (Homo sapiens), P10721 [V560G]. To be noted: at 0.1 µM.
Assay [7] shares this test system. To be noted: at 1 µM.
In assay [8] the target is Tyrosine-protein kinase Lck (Homo sapiens) (UniProt P06239). To be noted: at 0.1 µM.
Sequence of Tyrosine-protein kinase Lck (Homo sapiens) (P06239 2-509 limits assumed): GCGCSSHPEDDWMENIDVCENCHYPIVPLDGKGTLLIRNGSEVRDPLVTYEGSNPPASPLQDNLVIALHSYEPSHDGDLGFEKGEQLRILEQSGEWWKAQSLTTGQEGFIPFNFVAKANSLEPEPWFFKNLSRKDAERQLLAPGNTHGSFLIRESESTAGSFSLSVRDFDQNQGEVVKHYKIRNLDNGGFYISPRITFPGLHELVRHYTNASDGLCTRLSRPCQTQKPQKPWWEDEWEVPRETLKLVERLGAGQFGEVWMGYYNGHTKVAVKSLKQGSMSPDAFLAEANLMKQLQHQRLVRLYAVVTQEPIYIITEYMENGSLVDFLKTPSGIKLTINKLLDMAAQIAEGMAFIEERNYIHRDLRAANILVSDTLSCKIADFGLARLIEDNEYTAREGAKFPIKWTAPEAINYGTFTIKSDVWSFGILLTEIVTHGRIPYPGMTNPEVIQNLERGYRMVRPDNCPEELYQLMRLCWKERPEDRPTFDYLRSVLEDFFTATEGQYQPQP
Assay [9] has the same target. The note with it: at 1 µM.
In assay [10] the target is Leukocyte tyrosine kinase receptor (Homo sapiens) (UniProt P29376). The note with it: at 0.1 µM.
Sequence of Leukocyte tyrosine kinase receptor (Homo sapiens) (P29376 whole entry): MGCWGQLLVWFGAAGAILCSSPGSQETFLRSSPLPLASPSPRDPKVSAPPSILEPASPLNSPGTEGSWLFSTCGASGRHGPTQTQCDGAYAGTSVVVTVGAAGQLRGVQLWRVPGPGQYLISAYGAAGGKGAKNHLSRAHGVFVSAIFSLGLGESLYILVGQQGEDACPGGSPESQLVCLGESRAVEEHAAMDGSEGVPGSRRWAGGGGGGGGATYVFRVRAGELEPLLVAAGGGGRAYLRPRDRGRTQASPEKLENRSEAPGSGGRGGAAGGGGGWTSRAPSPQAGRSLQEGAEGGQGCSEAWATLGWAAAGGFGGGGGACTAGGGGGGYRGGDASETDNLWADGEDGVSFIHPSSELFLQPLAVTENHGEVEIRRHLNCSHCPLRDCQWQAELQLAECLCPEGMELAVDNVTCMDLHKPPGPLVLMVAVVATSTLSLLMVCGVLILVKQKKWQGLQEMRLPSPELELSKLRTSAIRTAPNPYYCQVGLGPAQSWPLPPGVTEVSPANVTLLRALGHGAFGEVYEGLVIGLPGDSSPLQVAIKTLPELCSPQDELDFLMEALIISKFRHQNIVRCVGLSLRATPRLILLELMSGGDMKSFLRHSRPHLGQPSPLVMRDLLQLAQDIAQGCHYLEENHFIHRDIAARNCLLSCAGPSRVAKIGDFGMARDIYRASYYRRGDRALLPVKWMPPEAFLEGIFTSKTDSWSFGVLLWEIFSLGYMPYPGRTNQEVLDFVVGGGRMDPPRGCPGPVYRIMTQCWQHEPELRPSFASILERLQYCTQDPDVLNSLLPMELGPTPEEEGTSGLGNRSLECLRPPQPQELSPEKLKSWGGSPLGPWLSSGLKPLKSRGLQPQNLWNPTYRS
Assay [11] shares this target. The note with it: at 1 µM.
In assay [12] the target is Tyrosine-protein kinase Lyn (Homo sapiens) (UniProt P07948). To be noted: at 0.1 µM.
Sequence of Tyrosine-protein kinase Lyn (Homo sapiens) (P07948 2-512 limits assumed): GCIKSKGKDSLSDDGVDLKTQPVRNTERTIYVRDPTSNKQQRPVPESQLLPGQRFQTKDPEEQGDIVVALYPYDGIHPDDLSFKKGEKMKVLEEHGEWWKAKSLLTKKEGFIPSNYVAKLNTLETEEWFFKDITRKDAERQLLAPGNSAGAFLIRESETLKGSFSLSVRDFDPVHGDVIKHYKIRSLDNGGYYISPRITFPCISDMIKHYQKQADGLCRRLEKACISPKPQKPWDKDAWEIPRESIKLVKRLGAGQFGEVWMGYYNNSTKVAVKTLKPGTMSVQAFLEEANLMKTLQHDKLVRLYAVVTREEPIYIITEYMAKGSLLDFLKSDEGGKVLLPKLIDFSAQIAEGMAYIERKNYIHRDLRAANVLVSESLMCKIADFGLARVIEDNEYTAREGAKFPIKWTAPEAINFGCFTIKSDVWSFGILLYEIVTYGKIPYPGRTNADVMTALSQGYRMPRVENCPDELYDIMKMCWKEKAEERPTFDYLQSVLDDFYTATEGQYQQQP
Assay [13] shares this target. To be noted: at 1 µM.
The target is the same in assay [14]. The note with it: at 0.1 µM. This is another data set of the same source.
The target is the same in assay [15]. To be noted: at 1 µM. The source holds these as a separate data set.
Assay [16] concerns the target T1, Tyrosine-protein kinase Mer (Homo sapiens) (UniProt Q12866).
T1 sequence (whole entry): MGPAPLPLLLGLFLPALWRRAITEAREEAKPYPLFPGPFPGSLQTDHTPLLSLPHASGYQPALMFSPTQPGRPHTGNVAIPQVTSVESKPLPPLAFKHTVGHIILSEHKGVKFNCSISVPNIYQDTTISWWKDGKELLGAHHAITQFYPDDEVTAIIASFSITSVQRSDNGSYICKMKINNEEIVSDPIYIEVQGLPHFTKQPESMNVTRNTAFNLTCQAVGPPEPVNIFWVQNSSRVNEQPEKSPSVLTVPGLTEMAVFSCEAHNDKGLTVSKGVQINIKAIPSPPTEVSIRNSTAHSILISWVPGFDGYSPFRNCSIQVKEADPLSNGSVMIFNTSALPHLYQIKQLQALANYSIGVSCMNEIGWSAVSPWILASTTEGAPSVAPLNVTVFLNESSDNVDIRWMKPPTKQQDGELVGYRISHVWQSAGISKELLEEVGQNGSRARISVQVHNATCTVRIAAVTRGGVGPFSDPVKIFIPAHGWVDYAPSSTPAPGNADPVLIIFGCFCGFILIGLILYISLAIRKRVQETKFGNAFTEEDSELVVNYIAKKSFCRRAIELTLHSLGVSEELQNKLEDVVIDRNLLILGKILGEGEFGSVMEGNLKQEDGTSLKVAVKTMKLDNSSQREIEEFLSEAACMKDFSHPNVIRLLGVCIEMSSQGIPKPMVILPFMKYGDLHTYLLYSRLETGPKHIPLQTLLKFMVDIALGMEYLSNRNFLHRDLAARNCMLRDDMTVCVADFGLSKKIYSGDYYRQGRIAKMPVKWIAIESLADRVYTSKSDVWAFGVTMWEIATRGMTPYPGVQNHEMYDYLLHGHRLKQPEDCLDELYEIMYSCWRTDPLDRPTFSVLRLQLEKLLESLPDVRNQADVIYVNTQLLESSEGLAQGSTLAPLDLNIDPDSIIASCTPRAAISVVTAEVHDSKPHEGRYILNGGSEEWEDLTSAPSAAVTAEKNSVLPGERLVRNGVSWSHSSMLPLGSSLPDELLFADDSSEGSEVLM
The note with it: at 0.1 µM.

The target in assay [17] is T1, Tyrosine-protein kinase Mer (Homo sapiens). To be noted: at 1 µM.
In assay [18] the target is Hepatocyte growth factor receptor (Homo sapiens) (UniProt P08581). To be noted: at 0.1 µM.
Sequence of Hepatocyte growth factor receptor (Homo sapiens) (P08581 whole entry): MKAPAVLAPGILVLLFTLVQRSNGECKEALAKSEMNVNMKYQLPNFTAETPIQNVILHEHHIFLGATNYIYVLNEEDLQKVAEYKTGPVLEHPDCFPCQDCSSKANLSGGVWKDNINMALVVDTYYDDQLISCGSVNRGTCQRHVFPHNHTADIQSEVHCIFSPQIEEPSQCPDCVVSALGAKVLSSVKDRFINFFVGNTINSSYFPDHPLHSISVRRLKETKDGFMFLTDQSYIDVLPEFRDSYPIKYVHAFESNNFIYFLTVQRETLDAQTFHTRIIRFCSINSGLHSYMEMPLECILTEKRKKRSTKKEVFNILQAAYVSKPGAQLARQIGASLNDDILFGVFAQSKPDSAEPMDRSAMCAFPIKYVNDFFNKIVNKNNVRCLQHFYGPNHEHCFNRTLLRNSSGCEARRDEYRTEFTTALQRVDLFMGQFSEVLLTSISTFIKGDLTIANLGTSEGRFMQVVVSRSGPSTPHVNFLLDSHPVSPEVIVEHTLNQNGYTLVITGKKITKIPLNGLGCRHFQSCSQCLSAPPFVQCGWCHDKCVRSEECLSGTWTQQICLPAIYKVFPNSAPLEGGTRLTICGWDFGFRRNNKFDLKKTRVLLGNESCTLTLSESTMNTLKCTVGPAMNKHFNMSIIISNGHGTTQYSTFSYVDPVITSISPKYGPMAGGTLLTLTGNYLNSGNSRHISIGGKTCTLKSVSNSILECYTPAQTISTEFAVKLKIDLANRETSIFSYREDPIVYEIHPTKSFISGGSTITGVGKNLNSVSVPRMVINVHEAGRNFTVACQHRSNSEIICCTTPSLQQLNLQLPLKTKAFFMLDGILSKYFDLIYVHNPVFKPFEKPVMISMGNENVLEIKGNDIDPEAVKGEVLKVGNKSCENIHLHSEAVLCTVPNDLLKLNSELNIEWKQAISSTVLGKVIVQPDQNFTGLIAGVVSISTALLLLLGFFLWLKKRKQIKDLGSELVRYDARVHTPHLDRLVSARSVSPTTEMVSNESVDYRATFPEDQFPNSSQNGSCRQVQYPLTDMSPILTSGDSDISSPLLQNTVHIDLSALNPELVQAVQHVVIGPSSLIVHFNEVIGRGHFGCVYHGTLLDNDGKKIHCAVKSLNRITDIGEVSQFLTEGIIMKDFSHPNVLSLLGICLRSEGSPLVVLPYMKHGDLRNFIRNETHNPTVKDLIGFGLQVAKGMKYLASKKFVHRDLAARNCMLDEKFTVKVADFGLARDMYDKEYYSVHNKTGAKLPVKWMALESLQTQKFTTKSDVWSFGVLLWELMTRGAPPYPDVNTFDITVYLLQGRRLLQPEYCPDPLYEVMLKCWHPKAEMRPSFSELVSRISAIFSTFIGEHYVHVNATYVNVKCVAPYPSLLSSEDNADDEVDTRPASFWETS
For assay [19] the target is unchanged. To be noted: at 1 µM.
Assay [20] addresses T2, Muscle, skeletal receptor tyrosine-protein kinase (Homo sapiens) (UniProt O15146).
T2 sequence (whole entry): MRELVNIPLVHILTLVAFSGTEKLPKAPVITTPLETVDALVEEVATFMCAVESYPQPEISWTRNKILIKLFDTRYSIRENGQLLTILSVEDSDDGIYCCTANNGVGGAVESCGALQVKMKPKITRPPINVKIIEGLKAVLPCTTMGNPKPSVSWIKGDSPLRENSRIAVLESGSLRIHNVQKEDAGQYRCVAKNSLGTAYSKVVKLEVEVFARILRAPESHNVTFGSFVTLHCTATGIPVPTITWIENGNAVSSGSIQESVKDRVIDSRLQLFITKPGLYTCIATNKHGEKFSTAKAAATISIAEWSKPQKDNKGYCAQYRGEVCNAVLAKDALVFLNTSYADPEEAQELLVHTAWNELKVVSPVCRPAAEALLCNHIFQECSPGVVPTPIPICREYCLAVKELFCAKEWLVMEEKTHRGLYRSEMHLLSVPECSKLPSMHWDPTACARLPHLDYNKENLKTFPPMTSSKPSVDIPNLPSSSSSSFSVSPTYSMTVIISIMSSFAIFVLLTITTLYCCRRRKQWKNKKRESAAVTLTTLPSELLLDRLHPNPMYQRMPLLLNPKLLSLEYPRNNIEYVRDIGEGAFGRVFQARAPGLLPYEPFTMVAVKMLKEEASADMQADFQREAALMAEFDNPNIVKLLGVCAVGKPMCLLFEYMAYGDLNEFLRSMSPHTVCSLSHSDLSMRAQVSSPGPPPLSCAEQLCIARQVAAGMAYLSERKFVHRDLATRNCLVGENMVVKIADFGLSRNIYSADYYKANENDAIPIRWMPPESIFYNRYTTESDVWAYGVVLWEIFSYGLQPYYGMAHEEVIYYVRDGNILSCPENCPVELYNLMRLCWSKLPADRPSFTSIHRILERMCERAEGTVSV
The note with it: at 0.1 µM.

Sequence of Mast/stem cell growth factor receptor Kit (Homo sapiens), P10721 [V560G] (P10721 whole entry V560G): as the sequence (P10721 whole entry T670I) above, with V560G, I670T counted along it
Sequence of Mast/stem cell growth factor receptor Kit (Homo sapiens) (P10721 whole entry): as the sequence (P10721 whole entry T670I) above, with I670T counted along it
Sequence of Mast/stem cell growth factor receptor Kit (Homo sapiens), P10721 [D816V] (P10721 whole entry D816V): as the sequence (P10721 whole entry T670I) above, with I670T, D816V counted along it

Usually inhibition stands for the drop in the measured response relative to a control, in per cent. For `COC(=O)c1sc(-n2cnc3cc(OC)c(OC)cc32)cc1OCc1ccccc1C(F)(F)F`, the inhibition in assay [1] is 11.8%; in assay [2], 2.28%; in assay [3], 2.88%; in assay [4], 4.55%; in assay [5], 7.23%; in [6], -0.04%. The inhibition is 2.01% in assay [7]; 4.87% in assay [8]; 32.2% in [9]; 5.2% in assay [10]; 6.79% in [11]; 9.46% in assay [12]. Moreover, the inhibition in [13] was 19.6%; in assay [14], 6.71%; in [15], 14.7%; in assay [16], 1.24%; in assay [17] it was 2.08%; in assay [18], -0.86%. Also, the values for the inhibition in assay [19] and in assay [20] were 6.35% and 15.4%, respectively.

For `COc1cc(Nc2nccc(Nc3ccc4c(C)n[nH]c4c3)n2)cc(OC)c1OC`, the inhibition in assay [1] came out at 95.8%; in [2] it was 10.8%; in [3], 58.7%; in assay [4], 4.19%; in assay [5], 43.3%; in assay [6], 13.1%. Also, the inhibition in assay [7] was 57.9%; in [8] it was 34.4%; in assay [9], 82.4%; in assay [10], 2.14%; in [11], 33.3%; in [12], 49.6%. Besides, the inhibition amounted to 87.4% in [13]; 44.5% in [14]; 85.6% in assay [15]; 3.5% in [16]; 14.4% in assay [17]; 1.57% in assay [18]. The figures for the inhibition in assay [19] and in assay [20] were 12.3% and 21.3%, respectively.

As for `COc1cccc(-c2c[nH]c3c(N/N=C/c4ccncc4)ncnc23)c1`, the inhibition in [1] was found to be 88%; in [2] it was 8.75%; in assay [3], 38.7%; in assay [4], 7.21%; in assay [5], 51.1%; in assay [6] it was 4.19%. Further, the inhibition was 19.6% in [7]; 35.1% in assay [8]; 82% in assay [9]; 3.15% in assay [10]; 2.09% in assay [11]; 40.1% in [12]. Moreover, the inhibition is 83.3% in [13]; 33.8% in assay [14]; 81.8% in [15]; 2.09% in [16]; 15.7% in assay [17]; 4.89% in [18]. Moreover, the inhibition in assay [19] was 27.3%; in assay [20], 13.4%.

As to `CN(C)CCOc1ccc(-c2nc(-c3ccncc3)c(-c3ccc4c(c3)CC/C4=N\O)[nH]2)cc1`, the inhibition in [1] was found to be 5.36%; in assay [2] it was 1.54%; in [3], 6.73%; in [4], 3.27%; in assay [5] it was 9.66%; in [6], 1.4%. Further, the inhibition in assay [7] was 5.96%; in [8] it was 2.08%; in assay [9], 13.5%; in [10] it was 2.54%; in assay [11], 8.56%; in [12] it was 6.26%. The inhibition came out at 8.56% in [13]; 2.81% in assay [14]; 6.8% in [15]; 0.89% in assay [16]; 4.76% in assay [17]; 3.76% in assay [18]. Besides, the figures for the inhibition in assay [19] and in assay [20] were 13.3% and 2.95%, respectively.

For the molecule `Cc1ccc(O)cc1Nc1ccnc2cc(-c3ccccn3)ccc12`, the inhibition in [1] was found to be 43.1%; in [2] it was 23.5%; in assay [3] it was 73.7%; in assay [4], 4.94%; in assay [5], 3.09%; in assay [6], 3.25%. Besides, the inhibition in assay [7] was determined as 41.2%; in [8], 33.6%; in [9], 76.6%; in [10] it was 10.9%; in assay [11], 49.7%; in assay [12], 72.8%. Moreover, the inhibition in [13] was found to be 94.3%; in [14], 65.2%; in [15] it was 91.9%; in assay [16], 1.35%; in [17], 4.24%; in [18], 11.7%. Also, the inhibition in assay [19] turned out to be 5.41%; in assay [20], 3.21%.

Consider `NS(=O)(=O)c1ccc(Nc2ncc(-c3ccccc3)o2)cc1`, for which the inhibition in [1] turned out to be 88.6%; in assay [2], 0.49%; in [3] it was 2.25%; in assay [4], 14.9%; in [5] it was 58.7%; in assay [6], 9.24%. In addition, the inhibition in [7] came out at 52.5%; in assay [8], 1.77%; in assay [9], 6.21%; in assay [10], 4.12%; in [11] it was 6.46%; in assay [12], 5.4%. The inhibition amounted to 12.4% in assay [13]; 2.72% in assay [14]; 9.48% in assay [15]; 2.4% in assay [16]; 5.27% in assay [17]; 1.7% in [18]. Further, the inhibition in assay [19] is -0.71%; in assay [20] it was 3.44%.

`Nc1nc(-c2ccc(F)cc2)c(-c2ccc3ncccc3n2)s1`: the inhibition amounted to 9.66% in assay [1]; 1.91% in [2]; 5.04% in assay [3]; 4.73% in assay [4]; 5.34% in [5]; 2.59% in assay [6]. Besides, the inhibition in assay [7] was 2.66%; in assay [8] it was 9.43%; in [9], 16.7%; in assay [10] it was 3.99%; in [11], 7.86%; in assay [12], 9.43%. Also, the inhibition in assay [13] worked out at 39.4%; in assay [14] it was 7.37%; in [15] it was 33%; in [16], 2.57%; in assay [17] it was 5.56%; in [18], 4.07%. Besides, the inhibition was determined as 10.1% in [19] and 3.45% in [20].
